Experimental findings from PubChem BioAssay are described below.

For assay [1], the system named is Human papillomavirus type 1a protein E7 (residues 44-93). Description: small molecules binding HPV E7 44-93 – biochemical, small-molecule microarray, residues 44-93, 635 nm fluorescence, primary screen (AID 1108).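 Further: E7 fragment applied at 1 µg/mL in TBST for 1 h at 4 C; score combines spot fluorescence with its signal to noise ratio.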 Particulars: fluorescence 635 nm, higher = more signal.
A short description of assay [2]: hepatitis C replication reporter changes, two-sided – Huh7 cells, luciferase reporter, HCV replication inhibitor project, primary screen (AID 1109).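 Further: huh7 hepatoma cells harbouring a luciferase neomycin HCV replicon reporter; luciferase luminescence as measure of HCV replicon replication; test concentration not given here.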 Particulars: Huh7 HCV replicon luciferase reporter, 48 h; higher = more signal.
Assay [3] deals with Left-right determination factor 2 (Homo sapiens) (UniProt O00292). Description: small molecules binding LEFTY2 protein – biochemical, small-molecule microarray, 635 nm fluorescence scan, primary screen (AID 1110). Particulars: higher = more signal.
Sequence of Left-right determination factor 2 (Homo sapiens) (O00292 whole entry, looked up): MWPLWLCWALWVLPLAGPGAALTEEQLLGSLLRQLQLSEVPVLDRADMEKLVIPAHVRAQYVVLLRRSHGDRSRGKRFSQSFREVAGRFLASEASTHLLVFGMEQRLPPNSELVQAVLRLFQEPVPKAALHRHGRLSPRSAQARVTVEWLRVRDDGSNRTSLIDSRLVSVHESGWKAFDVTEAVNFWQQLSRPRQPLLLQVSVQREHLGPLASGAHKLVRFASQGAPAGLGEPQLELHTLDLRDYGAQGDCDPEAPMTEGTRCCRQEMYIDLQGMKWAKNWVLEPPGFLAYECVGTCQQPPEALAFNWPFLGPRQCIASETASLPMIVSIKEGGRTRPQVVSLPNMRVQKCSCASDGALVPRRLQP
Assay [4] has as its target Calmodulin-1 (Homo sapiens) (UniProt P0DP23). Description: small molecules binding calmodulin-1 with EGTA – biochemical, small-molecule microarray, Cy5-labelled CALM1, profiling panel (AID 1111).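 Further: labelled calmodulin applied in Tris saline Tween buffer holding calcium plus EGTA and DTT.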 To be noted: Cy5-CALM1 binding fluorescence, higher = more signal.
The target is the same in assay [5]. Description: small molecules binding Ca-loaded calmodulin-1 – biochemical, small-molecule microarray, Cy5-labelled CALM1, plus calcium, artefact control for SMM control-protein annotation, profiling panel (AID 1112).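 Further: score merges spot fluorescence with signal to noise from triplicate slides.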 Particulars: Cy5-CALM1 binding fluorescence, higher = more signal.
A short description of assay [6]: probe aWnt5a binding to arrayed compounds – biochemical, biotinylated probe, 635/667 nm fluorescence, primary screen (AID 1113).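 Further: score merges 667 nm fluorescence intensity with signal-to-noise per printed feature.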 To be noted: small-molecule microarray, higher = more signal.
Assay [7] is described as follows: probe aShh binding to arrayed compounds – biochemical, biotinylated probe, 635/667 nm fluorescence, primary screen (AID 1114).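 Further: probe is biotin-labelled aShh protein from a stem cell growth factor screen; measures binding of labelled protein to compounds printed on the slide; score merges feature fluorescence at 667 nm with signal-to-noise.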 Particulars: small-molecule microarray, higher = more signal.
Assay [8] in a line: probe aNog binding to arrayed compounds – biochemical, biotinylated probe, 635/667 nm fluorescence, primary screen (AID 1115).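 Further: probe is biotinylated aNog protein used at 0.15 µg/mL for 1 h at 4 C; z-score combines 667 nm fluorescence of each spot with its signal to noise.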 To be noted: small-molecule microarray, higher = more signal.
The target in assay [9] is Torsin-1A-interacting protein 1 (Homo sapiens) (UniProt Q5JTV8). Description: compound microarray binding of lysate hLAP1 – cell lysate, small-molecule microarray, COS7 lysate, 635/667 nm fluorescence, primary screen (AID 1116). Particulars: 635 nm fluorescence, higher = more signal.
Sequence of Torsin-1A-interacting protein 1 (Homo sapiens) (Q5JTV8 whole entry, looked up): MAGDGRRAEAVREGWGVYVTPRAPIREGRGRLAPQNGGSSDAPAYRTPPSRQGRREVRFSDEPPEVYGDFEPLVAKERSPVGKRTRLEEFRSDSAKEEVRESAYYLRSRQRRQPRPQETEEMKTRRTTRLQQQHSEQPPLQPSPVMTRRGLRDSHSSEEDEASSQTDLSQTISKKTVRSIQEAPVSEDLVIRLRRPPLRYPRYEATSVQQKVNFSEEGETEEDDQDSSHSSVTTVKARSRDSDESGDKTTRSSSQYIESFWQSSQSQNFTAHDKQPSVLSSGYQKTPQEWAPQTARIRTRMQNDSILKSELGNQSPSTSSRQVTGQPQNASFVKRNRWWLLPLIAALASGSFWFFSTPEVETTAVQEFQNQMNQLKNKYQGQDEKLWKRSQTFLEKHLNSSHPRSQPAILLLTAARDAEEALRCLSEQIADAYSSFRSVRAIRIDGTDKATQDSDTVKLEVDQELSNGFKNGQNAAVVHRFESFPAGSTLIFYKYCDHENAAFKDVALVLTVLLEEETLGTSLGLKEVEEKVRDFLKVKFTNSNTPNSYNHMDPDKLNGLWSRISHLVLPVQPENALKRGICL
The target in assay [10] is Alpha-bungarotoxin (Bungarus multicinctus) (UniProt P60615). Kind of assay: compounds binding labelled alpha-BTX control protein – biochemical, small-molecule microarray, Alexa647 label, 635/667 nm fluorescence, artefact control for SMM control protein annotation, profiling panel (AID 1117). To be noted: alpha-BTX-A647 binding fluorescence, higher = more signal.
Sequence of Alpha-bungarotoxin (Bungarus multicinctus) (P60615 whole entry, looked up): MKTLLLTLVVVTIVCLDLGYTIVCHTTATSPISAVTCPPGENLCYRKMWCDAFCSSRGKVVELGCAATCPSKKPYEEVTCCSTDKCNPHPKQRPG

On to `COC(=O)CC=C[C@@H](C)[C@@H](C=NO[C@@H](C)c1cn([C@H](CO)Cc2ccccc2)nn1)OC`, for which the composite z-score is 0.939 in [1]; 0.499 in assay [3]; -1.04 in assay [4]; -1.48 in [5]; -0.0944 in [6]; -0.138 in [7]. For the same compound, the composite z-score is 0.15 in [8], -0.0644 in assay [9] and -0.027 in assay [10]. In assay [2], this compound came in with a z-score of 0.0629.
For the compound `CO[C@@H]1COC(=O)[C@@H](C)COC(=O)[C@@H](C)NC(=O)CC=C[C@@H]1C`, the composite z-score in assay [1] was -1.03; in assay [3], 1.51; in assay [4], -0.99; in assay [5], -2.06; in assay [6] it was -0.2; in assay [7], -0.13. The composite z-score in assay [8] is 0.0629; in assay [9], 0.638; in assay [10], -0.553. Further, the z-score in assay [2] was -2.
With `CON=CC[C@@H]1C=C[C@H](OC(C)=O)[C@@H](COC(C)=O)O1`, the composite z-score in [1] is -0.0635; in [3], 0.533; in assay [4], -0.536; in [5], -0.688; in assay [6], 0.0004; in assay [7], 0.351. For the same compound, the figures for the composite z-score in [8], in assay [9] and in assay [10] were -0.0281, 0.292 and 0.479, respectively. Also, in assay [2], the z-score turned out to be 0.569.
For the compound `COc1ccc(O[C@H]2C=C[C@@H](c3ccccc3)O[C@@H]2CON=C(C)C)cc1`, the composite z-score in assay [1] is -0.336; in [3], 0.317; in [4] it was 0.0047; in assay [5], 0.495; in assay [6] it was 0.0761; in assay [7] it was 0.318. Besides, the composite z-score in [8] was 0.118; in assay [9], 0.314; in assay [10] it was 0.724. The same compound showed a z-score in [2] of -0.75.
As to `CCOC(=O)[C@H](Cc1ccccc1)NC(=O)CCC1CC(OC(=O)NCc2cccc3ccccc23)CC2(CCCC(COC(=O)NCC(c3ccccc3)c3ccccc3)O2)O1` (stereo not given in full), the composite z-score is 0.313 in assay [1]; 0.567 in assay [3]; -0.328 in [4]; -0.43 in [5]; -0.096 in assay [6]; -0.2 in [7]. Also, the composite z-score was -0.187 in [8], 0.18 in [9] and -0.0602 in assay [10]. In assay [2], the z-score was -1.46.
Consider `COC(=O)CC=C[C@@H](C)[C@@H](C=NO[C@@H]1O[C@H](COC(C)=O)[C@@H](OC(C)=O)[C@H](OC(C)=O)[C@H]1OC(C)=O)OC`, for which the composite z-score in [1] was -0.428; in [3], 0.499; in [4] it was -0.937; in assay [5], -1.48; in assay [6], -0.175; in [7] it was -0.309. In addition, the composite z-score was -0.249 in assay [8], -0.461 in assay [9] and -0.463 in [10]. In assay [2], the z-score is -1.57.
Take `O=C1CCCC(C2=CCCCC2=O)C1` (stereo not given): the composite z-score in [1] is -0.281; in assay [3], 0.524; in [4], -0.732; in assay [5], -1.38; in assay [6], -0.0548; in assay [7] it was 0.116. Also, the composite z-score was -0.14 in [8], 0.086 in assay [9] and -0.19 in [10]. Besides, the z-score in assay [2] was -0.293.
Take `C=Cc1ccc([C@H]2N[C@H](C(=O)O)CC[C@@H]2C)cc1`: the composite z-score in assay [1] is -1.08; in assay [3], 0.712; in assay [4], -0.478; in assay [5] it was 0.222; in assay [6] it was -0.105; in assay [7], -0.0553. For the same compound, the values for the composite z-score in assay [8], in [9] and in [10] were -0.147, -0.0037 and -0.112, respectively. The z-score in assay [2] was -1.09.
In the case of `CCOC(=O)[C@H](Cc1ccccc1)NC(=O)CCC1CC(OC(=O)NCCc2ccc(F)cc2)CC2(CCCC(COC(=O)NCCCN3CCCC3=O)O2)O1` (stereo not given in full), the composite z-score in [1] is 1.35; in assay [3], 0.612; in assay [4], 0.566; in assay [5], -0.043; in assay [6], -0.0222; in assay [7], 0.149. For the same compound, the results for the composite z-score in assay [8], in [9] and in assay [10] were 0.0083, 0.0166 and 0.261, respectively. Moreover, the z-score in [2] is -0.427.
Take `CC(=O)OC[C@H]1O[C@H](C#Cc2ccccc2)C=C[C@@H]1OC(C)=O`: the composite z-score was -0.234 in assay [1]; 0.711 in assay [3]; -0.376 in assay [4]; -0.449 in assay [5]; -0.119 in assay [6]; -0.124 in assay [7]. For the same compound, the composite z-score was 0.115 in assay [8], 0.288 in assay [9] and -0.686 in [10]. The same compound gave a z-score in assay [2] of -2.92.
As for `CC(=O)O[C@H]1C2=CO[C@H](C)[C@H]3[C@H]4C5=C([C@H](O)[C@H]6O[C@H]6C5=O)[C@H](OC4C)[C@@]23C(=O)[C@@H]2O[C@@H]21` (stereo not given in full), the composite z-score in assay [1] was -0.361; in assay [3] it was 0.384; in assay [4] it was -0.935; in [5], -0.994; in [6], 0.0108; in assay [7] it was 0.0804. The values for the composite z-score in [8], in [9] and in assay [10] were 0.262, 0.963 and -1.03, respectively. In assay [2], the z-score is -4.68.
Consider `COC(=O)[C@@H]1CC[C@H](C)[C@@H](c2ccc(C)cc2)N1C(=O)c1ccc(C=NO[C@H](C)c2cn([C@H](CO)Cc3ccccc3)nn2)cc1`, for which the composite z-score is 0.671 in [1]; 0.776 in assay [3]; 3.17 in assay [4]; -0.139 in assay [5]; -0.124 in assay [6]; 0.191 in [7]. Moreover, the composite z-score was -0.0318 in [8], 0.462 in [9] and 0.0997 in assay [10]. The z-score in assay [2] is -2.17.
Take `CCOC(=O)[C@H](CC(C)C)NC(=O)CCC1CC(OC(=O)NCc2cccc3ccccc23)CC2(CCCC(COC(=O)NCCCN3CCCC3=O)O2)O1` (stereo not given in full): the composite z-score was 1.15 in assay [1]; 0.446 in assay [3]; 0.446 in [4]; -0.385 in assay [5]; -0.194 in assay [6]; -0.206 in assay [7]. For the same compound, the composite z-score in assay [8] was -0.467; in assay [9], 0.196; in [10], 0.754. The compound also gave a z-score in [2] of -1.12.
Turning to `Cn1c(=O)n2n(c1=O)[C@H]1[C@H](O)[C@@H]3O[C@@H]3C(=O)[C@H]1CC2`, the composite z-score in assay [1] is 0.625; in assay [3] it was 0.486; in assay [4], -0.144; in assay [5] it was -0.502; in assay [6] it was -0.104; in assay [7] it was -0.0146. Also, the composite z-score in assay [8] was -0.234; in [9] it was 0.663; in [10] it was -0.541. In addition, the z-score in assay [2] was found to be 0.101.
For the compound `CCOC(=O)[C@H](Cc1ccccc1)NC(=O)CCC1CC(OC(=O)NCCc2ccc(F)cc2)CC2(CCCC(COC(=O)NCCc3ccccc3OC)O2)O1` (stereo not given in full), the composite z-score in [1] was 1.37; in assay [3], 0.515; in assay [4] it was 0.63; in assay [5], -0.403; in assay [6], -0.0236; in assay [7] it was 0.0278. The composite z-score in assay [8] is -0.285; in assay [9], 0.705; in assay [10] it was 0.473. The z-score in [2] is -1.19.
Take `COc1cc(O)c(C(=O)C=Cc2ccc3c(c2)OCO3)c(OC)c1`: the composite z-score in assay [1] is -2.33; in assay [3], -0.143; in [4], 0.283; in [5], -0.582; in assay [6], 0.0438; in [7] it was -0.332. Moreover, the figures for the composite z-score in [8], in assay [9] and in assay [10] were -0.219, -0.289 and 0.825, respectively. The z-score in assay [2] is -1.53.
